The results in this text go back to PubChem BioAssay AID1508600 (Functional Genomics Laboratory (NCATS/FGL), 2020).

Screen size: about 53,000 sequences; about 3,700 (7%) were called active. The entries come from a sample that favours actives as a whole. A number with no mark means an inactive call.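 Rule for the calls: active = gene knockdowns whose robust z-score for IL-1 alpha signal is at least 2 or at most -2, so actives lie on both sides; inactive = the rest.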

The nature of this assay: Components of the Cytosolic LPS Sensing Pathway: Gene Identification via Genome-wide siRNA Screen.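 Note: robust z of the log signal after scaling to non-targeting control siRNA wells of the plate.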 The settings on record: RAW264.7 macrophages, IL-1a HTRF, actives lie on both sides, screened at 100 nM (by protocol), cells primed 5 h with Pam3CSK4 first. Summed up: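 Mouse macrophage line RAW264.7 is transfected with siRNA (100 nM final), grown 48h, primed with TLR ligand Pam3CSK4 5 h and given intracellular LipidA 24 h. IL-1a in supernatant is read by HTRF and viability by luminescence.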
On the technique in general: Time-resolved FRET reads energy transfer from a long-lived donor to a nearby acceptor.
In the case of GGGUCUGCUACAUCUUCGGTT against Ino80e, the z-score is 2.27 (active).
As to CCCUGAUGACAGAAGAAUCTT against Tyms, the z-score is -0.802.
As to CCUUAAAACAGAUCCACUUTT against Nell2, the z-score is 0.473.
For the sequence GGUGAUUGGGAAUUGAAAATT against F3, the z-score was 0.341.
Then GGAAUUUUCUUCAUUUGGATT against Pabpc5, with -0.878; and GCAGACUAAAAUCACGACATT against Ednra, with 2.62 (active).
Take GGUUGACUGAAUGAUGGAATT against Tcl1b3: the z-score is -0.724.
As to GGAACCUUUCAGAAAUAUATT against Calhm5, the z-score is -0.53.
Then CCUUGUUUGAAUAACGAACTT against 5830427D03Rik, with -1.73; and GCCUUUAAUACAUAGGCUUTT against Cxcl9, with -0.381; and GGUUCUGGAUUUCUGUUUUTT against Phf24, with -1.38.
Regarding GGAAGACCUUCUUAAACACTT against Prokr2, the z-score was 1.26.
As to CGACUGAUAGAUGAGUAAATT against C130026L21Rik, the z-score is 0.424.
Then GGUGAUUGGUGUAAAAUCUTT against Gdi2, with -1.15.
The same measure for GGACUACCAAUACGAACUGTT against Il23a: 2.22 (active); for CGAUUGAUGAAUCUGGUUCTT against Racgap1: -0.31.
Then GGAGCAGCUGAGAGAAAAATT against Ccdc144b, with -0.413; and CGUAAGAUCAACGAGAGAUTT against Ncaph2, with -0.756; and GCCAAUGCAGGGUAAGUACTT against Tmtc2, with -2.83 (active).
As for GGAUACAAGAAACCUUAAGTT against Os9, the z-score is 1.09.
Then CGUAAAUAUGCCCGUAGUUTT against Bpifa1, with 0.31; and GCUAACAGUAUCCUUAUUUTT against Vmn1r53, with -0.436; and GGGCCAUACCAUUUGGGUGTT against Wdr38, with 0.142.
Consider GCUCCUACAAAACAUCCGATT against A130079P16Rik, for which the z-score was -2.12 (active).
The same measure for GCCAUAGCUAUUGUCAUUCTT against Mmp16: 0.441; for GGGUAAGCCAAGAAGAAGUTT against Rgs4: -1.01; for GGCUGAACAGGCAUGAUCATT against Rpap1: -3 (active).
Consider CGAUCGAAAUCAAGUCGAUTT against Septin9, for which the z-score was 0.415.
Turning to GCUCCGGAAAGUAAGCAGATT against Tnfrsf26, the z-score is 0.259.
Then GAAAAAUAAUGGAGUUUGGTT against Gtf2h5, with 0.513; and GCCUAAACUACCCUUAUAGTT against Ocln, with 3.4 (active); and CCUGGUACAAUCAAACUGCTT against Rnf222, with 0.516.
The same measure for GCUUAUAGAAAACCAGUAATT against Foxd1: 0.317.
The same measure for GCUCCAACUACAUUGACUATT against Olfr1410: -0.396; for GGGUGUACAGAGGAUCCGATT against Atp2a3: 0.187; for GACCAAAGCACUGACUAUGTT against Lyz2: -0.184.
With CGGUACAGGGUAAAGGACATT against Prss41, the z-score was 0.00568.
For CCCUCUGAACUAUAUGACUTT against Olfr700, the z-score is -1.09.
The same measure for CGUUGCUGACUGCUAUGAATT against Tmprss13: -1.22.
Then GCACCUUCAACCAACAAGGTT against Dph3, with -0.311.
On to GCAGCAUGGCAAAACCACATT against Zbtb12, for which the z-score was -0.265.
Then GUAAGGUAUUCAGUGACCUTT against Olfml2a, with -2.23 (active); and GGUUUCAAGACAUUGAAAGTT against Arl14ep, with -0.424; and GCCAGUUAUCACUUAACCCTT against Cmc1, with -0.514.
Take GGUGCUGCUUUAUUCCUGGTT against Dhcr7: the z-score is -0.632.
Consider GCUCCUACAGAGAAUAAGATT against Eny2, for which the z-score is -1.7.
Then CGGAGUGUACCAUCUACACTT against Agpat4, with 0.193.
The same measure for GGCCAAGAUUAGAUUGCUUTT against Senp2: 2.57 (active).
Take GGAUGGGUCAAUGUUCUACTT against V1rb6: the z-score was 0.232.
The same measure for GGAGCUUGACAUUAAGGACTT against Erc2: 0.809; for GCUGACUAAGGCUUGUAAUTT against Hrnr: -0.194.
The same measure for GGUCUUUCAAGUUGCAUACTT against Lama1: 0.491; for GGAACCUCUUGGACAAAGATT against Cpne5: 2.17 (active); for GGGACAGUUUUCGGACUUCTT against S1pr4: -0.362.
With GGCUGAUUCAUUUGGGAACTT against Olfr9, the z-score was 0.805.
In the case of GCUGUAUGGGAAGGGUUACTT against Tsen2, the z-score was 0.829.
Then GGCACCCGAGUAGGUCAAATT against Carhsp1, with 6.02 (active); and GCUUGUUAAAAUUGGAAAGTT against Kif11, with -1.47.
Turning to “GGAGAAGUCAUUGUUUUUGTT against Klhdc2”, the z-score was -0.493.
For GGUCAAGUCAAGAGUGAGATT against BC048562, the z-score is 0.2.
The same measure for GGGAAGUCCAAAUAACGGATT against Zfp184: 0.136; for GCUCAGGAAUUUGACACCATT against Adgrl3: -1.33; for GGUUAUGGAGACAAAGGAUTT against Sik1: -1.33.
Regarding GCAGUCGAAGCACUAAAAATT against Dnaaf2, the z-score is 0.412.
The same measure for CCGAGAACAGUUGAAGAAGTT against Srbd1: 0.174; for GGACAAUUGAAUACCUAGATT against Hadha: 0.151.
The same measure for GGAGCUGAAGCAAAGACAGTT against Svbp: -0.599; for GGAAAGUUGGACCUUCUGATT against Adamts6: 2.35 (active).
The same measure for CCUUCUACUGGCAACCUAUTT against Zfp110: 0.25; for ACAUACCAGUCUCUGUACCTT against Pigu: -1.56; for GGAAUUCCCAUUGGAAGAATT against Vmn1r232: 0.0956.
With GGCAAUGUCUUCUCCAAUATT against Dedd, the z-score is -0.652.
For GGACUCCAAGAUCAUGGUCTT against Pnck, the z-score is 1.07.
Then GGUGAAGUUACAGUCAAAUTT against Nolc1, with 2.54 (active); and GGUUACGAAGAUUAAUGUGTT against Crk, with 1.27; and GGAACUUGAAAUCGUAAUUTT against Magohb, with -0.121.
The same measure for CCAAAACGGAAUCCUAAUATT against Nyap2: -1.34; for CGAUUUUCACCAAUUGUGGTT against Diaph2: -2.03 (active); for GCUACAGAACCUGCUCUACTT against Thoc5: 0.391.
Regarding GCACUGCAUAUUCCGCACUTT against Nubp2, the z-score is 1.4.
Then GCAGCUCUAGGUGUUCAGUTT against Gjc3, with 0.955; and GGCGAAUUGUAUUUGAAAGTT against Lactb, with 0.686.
The same measure for GGGUUGGAACAAGGUAAUUTT against Usp16: -0.546; for GGAAGAAGAGGAGGAGAUGTT against Zbtb7b: 3.17 (active); for CGAUUACUUGGAAAACCAATT against Ifne: -1.21.
As for CCCAGCAUGGAUCAAGCACTT against Krt73, the z-score is 0.864.
Then GCUGUCCUGCCGUAAUAGATT against Oma1, with -0.619; and GGCCGUGUUAUCCAGAUUGTT against Prkcd, with 1.43; and GGAGGAAGAAGACUCAGAATT against Prkag2, with 3.46 (active).
Take GGAGUAUGCGUACCUGAAGTT against Nr0b2: the z-score was -0.903.
The same measure for GGCGGAGUAGACUUCAUAUTT against Olfr593: 0.363; for “GGAGUCUGCUGGUUUAGUGTT against Fmc1”: 0.0551; for CCUCUGUGAUUUCAUUCUUTT against Hhip: -0.991.
As to GGUCGACAGACUCUUGCAUTT against Mylk3, the z-score was -0.982.
The same measure for GGAAAACAUUAAGAAGGGCTT against Ccn2: 3.41 (active); for CCCGUGCUUCAAAUAGAGATT against Cavin3: 0.789; for GCUAGAAAUAAGGCUGCACTT against Plekhg6: -1.2.
The same measure for GGUUCAUGAAUGACAAACUTT against Sult4a1: 0.383; for CCAAUCUGAAGUGCUACUATT against Trim42: 0.368.
Then GGACACCAUGCCACAGACATT against Hlx, with -1.43.
GGAACUUCAGAGUAAACCUTT against H2-T23: the z-score was 0.096.
The same measure for GGAACUGCUUACGAAAUACTT against Lama4: -2.33 (active).
For “GGAGUAGGAACAAAAAUUGTT against Polb”, the z-score was -0.153.
Then “GGCAGUUUGAGAUUGUGUCTT against Thbs2”, with -0.00379; and GGCUACGUGAAGGAACAGUTT against Rps10, with 0.397.
The same measure for CCUGUUUCGUAGAUUGUUUTT against Eftud2: -0.35; for GGAAGUUACUGUUGAGUAGTT against Olfr114: 0.209.
